The panel holds about 79,000 compounds, 15% with a hit somewhere; the sample as a whole holds those more often. Values without a mark were called inactive. Calls of active or inactive are those of the source. Rule as the data show it: active = growth inhibition above about 70%; inactive = the rest.

The test is described as follows: NCI Yeast Anticancer Drug Screen. Data for the sgs1 mgt1 strain (AID 161).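 Also: 0% = growth of cultures given vehicle only.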 The following applies: S. cerevisiae sgs1 mgt1 strain, at 50.0 µM, active compounds read high. In a few lines:
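Mutant yeast exposed to compound; growth scored against vehicle-only wells.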
For the molecule `COc1ccc2ncc(COC(=O)Nc3ccccc3)c(COC(=O)Nc3ccccc3)c2c1`, the growth inhibition is 11.8%.
With `Ic1ccccc1/C=C/c1ccccn1` the figure was 28.7%; with `NC(CC(=O)O)C(=O)OCc1cccc(N=Nc2ccccc2)c1` (centres undefined), -7.2%; with `O=C(Cc1ccccc1)N/N=C(/c1nc2ccc([N+](=O)[O-])cc2[nH]c1=O)C(O)c1ccco1` (centres undefined), -4.85%.
As for `NC(=O)C[n+]1cccc(C(=O)Nc2ccc(Cl)cc2)c1`, the growth inhibition was 3.95%.
In the case of `[C-]#[N+]C(=C\c1ccc(O)cc1)/C(=C/c1ccc(O)cc1)[N+]#[C-]` it was 97.8% (active); in that of `CCCCNCCCC(C(=O)O)c1ccccc1` (centres undefined), 3.8%.
In the case of `BrC1CC2CC1C1C2CC2OC21` (centres undefined) it was -22.4%; in that of `CN(C)CCCn1c2ccccc2c2cnccc21`, -17.6%.
In the case of `N#Cc1cnn2ccn(C3OC(CO)C(O)C3O)c12` (centres undefined) it was -18.9%; in that of `CCC(=O)NCCCCCN1CCCCC1`, 9.75%.
Consider `Cc1ccc2c(c1)[nH]c(=S)n2/C=C1\C(=O)Oc2ccccc2C1=O`, for which the growth inhibition was -44.4%.
In the case of `O=C(OCC(Br)C(Br)c1ccccc1)c1ccccc1` (centres undefined) it was -2%; in that of `CCCOCOCCC`, -13.2%.
For the molecule `S=c1nc[nH]c2c1CN(Cc1ccccc1)CC2`, the growth inhibition was 4.6%.
In the case of `N#C/C(=C\C=C\c1ccccc1)C(N)=O` it was -27.4%.
In the case of `CCOC(=O)C(NC(=O)OC(C)(C)C)C(=O)OCC` it was -33.1%.
In the case of `CC1(C)COC(=O)/C1=C/C#N` it was -1.5%; in that of `CN(C(=O)C1C2c3ccccc3C(c3ccccc32)C1C(=O)N(C)c1ccccc1)c1ccccc1` (centres undefined), 22.4%.

Source of the values: PubChem BioAssay (NCI).
